8 molecules from ChEMBL document CHEMBL1961873, “Compounds: GSK PKIS; Assays: Nanosyn kinase panel” (2012) can be followed below.

For test [1], the target named is T1, Serine/threonine-protein kinase Nek9 (Homo sapiens) (UniProt Q8TD19).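 Further: each value is a mean percent inhibition of NEK9.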
T1 sequence (whole entry): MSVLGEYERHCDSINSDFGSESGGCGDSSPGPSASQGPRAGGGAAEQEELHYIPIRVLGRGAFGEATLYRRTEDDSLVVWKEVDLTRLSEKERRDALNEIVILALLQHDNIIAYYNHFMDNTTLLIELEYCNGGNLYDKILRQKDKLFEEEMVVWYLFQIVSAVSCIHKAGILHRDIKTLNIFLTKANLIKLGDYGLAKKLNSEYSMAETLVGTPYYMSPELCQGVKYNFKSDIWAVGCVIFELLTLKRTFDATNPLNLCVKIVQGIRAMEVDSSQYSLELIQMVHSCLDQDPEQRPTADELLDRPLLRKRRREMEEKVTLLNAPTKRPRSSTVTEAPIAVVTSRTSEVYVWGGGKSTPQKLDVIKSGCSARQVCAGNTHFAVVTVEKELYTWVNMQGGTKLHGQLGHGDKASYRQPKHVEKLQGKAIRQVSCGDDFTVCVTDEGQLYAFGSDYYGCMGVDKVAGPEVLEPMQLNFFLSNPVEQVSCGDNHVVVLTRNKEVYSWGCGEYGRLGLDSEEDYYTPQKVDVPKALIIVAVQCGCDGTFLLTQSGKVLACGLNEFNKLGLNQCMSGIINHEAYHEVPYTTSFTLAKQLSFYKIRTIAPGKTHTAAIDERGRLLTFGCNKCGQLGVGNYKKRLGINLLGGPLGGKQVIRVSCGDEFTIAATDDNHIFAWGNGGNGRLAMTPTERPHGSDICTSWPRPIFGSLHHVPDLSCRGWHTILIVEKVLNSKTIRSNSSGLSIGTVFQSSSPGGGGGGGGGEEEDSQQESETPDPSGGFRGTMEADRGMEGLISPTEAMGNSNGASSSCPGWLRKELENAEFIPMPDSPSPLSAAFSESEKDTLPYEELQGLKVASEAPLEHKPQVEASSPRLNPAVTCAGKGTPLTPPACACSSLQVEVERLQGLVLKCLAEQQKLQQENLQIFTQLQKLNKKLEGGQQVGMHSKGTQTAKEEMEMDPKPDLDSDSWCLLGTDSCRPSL
As to conditions: at 1 µM.

The target of test [2] is Serine/threonine-protein kinase PLK1 (Homo sapiens) (UniProt P53350). As to conditions: at 0.1 µM.
Chain of Serine/threonine-protein kinase PLK1 (Homo sapiens) (P53350 whole entry): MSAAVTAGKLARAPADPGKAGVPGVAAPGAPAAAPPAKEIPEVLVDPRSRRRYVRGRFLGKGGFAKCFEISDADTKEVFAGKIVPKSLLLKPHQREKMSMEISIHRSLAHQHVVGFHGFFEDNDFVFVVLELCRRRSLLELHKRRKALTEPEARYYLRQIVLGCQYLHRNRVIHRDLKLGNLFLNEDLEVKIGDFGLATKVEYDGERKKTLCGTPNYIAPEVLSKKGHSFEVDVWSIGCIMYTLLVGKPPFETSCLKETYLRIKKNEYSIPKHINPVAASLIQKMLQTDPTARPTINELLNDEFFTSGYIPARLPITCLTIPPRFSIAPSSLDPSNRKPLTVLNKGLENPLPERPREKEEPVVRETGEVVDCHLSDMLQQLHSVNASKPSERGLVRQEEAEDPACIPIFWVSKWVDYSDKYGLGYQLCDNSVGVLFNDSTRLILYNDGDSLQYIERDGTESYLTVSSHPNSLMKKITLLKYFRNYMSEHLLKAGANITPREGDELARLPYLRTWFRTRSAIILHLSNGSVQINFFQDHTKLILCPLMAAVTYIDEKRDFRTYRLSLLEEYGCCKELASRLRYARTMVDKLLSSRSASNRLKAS
For test [3] the target is unchanged. As to conditions: at 1 µM.
The target of test [4] is T2, Dual specificity protein kinase TTK (Homo sapiens) (UniProt P33981).
T2 sequence (whole entry): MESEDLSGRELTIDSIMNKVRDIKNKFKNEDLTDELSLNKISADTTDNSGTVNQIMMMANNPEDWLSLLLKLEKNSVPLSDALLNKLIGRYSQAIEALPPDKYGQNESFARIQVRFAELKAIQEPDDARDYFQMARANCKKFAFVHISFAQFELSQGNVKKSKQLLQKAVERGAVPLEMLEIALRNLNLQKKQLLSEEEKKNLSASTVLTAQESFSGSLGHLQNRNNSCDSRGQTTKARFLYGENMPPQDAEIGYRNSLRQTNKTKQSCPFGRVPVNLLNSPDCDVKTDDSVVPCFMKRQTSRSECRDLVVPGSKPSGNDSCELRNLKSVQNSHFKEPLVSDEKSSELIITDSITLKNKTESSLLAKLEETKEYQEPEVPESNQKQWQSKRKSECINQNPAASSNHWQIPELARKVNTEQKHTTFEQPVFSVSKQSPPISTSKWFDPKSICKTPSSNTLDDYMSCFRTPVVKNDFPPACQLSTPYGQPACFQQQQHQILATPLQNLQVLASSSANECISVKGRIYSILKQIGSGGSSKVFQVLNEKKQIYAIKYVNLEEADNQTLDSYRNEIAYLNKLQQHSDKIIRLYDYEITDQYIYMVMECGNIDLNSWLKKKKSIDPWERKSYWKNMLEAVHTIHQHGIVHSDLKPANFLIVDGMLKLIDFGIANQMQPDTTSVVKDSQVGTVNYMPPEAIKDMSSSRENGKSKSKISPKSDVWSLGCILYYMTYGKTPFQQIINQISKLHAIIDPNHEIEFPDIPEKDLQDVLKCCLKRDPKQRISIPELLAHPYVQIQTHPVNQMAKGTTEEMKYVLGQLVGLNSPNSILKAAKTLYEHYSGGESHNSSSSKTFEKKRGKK
As to conditions: at 0.1 µM.

For test [5], the system named is T3, Receptor-type tyrosine-protein kinase FLT3 (Homo sapiens), P36888 [D835Y].
T3 sequence (whole entry): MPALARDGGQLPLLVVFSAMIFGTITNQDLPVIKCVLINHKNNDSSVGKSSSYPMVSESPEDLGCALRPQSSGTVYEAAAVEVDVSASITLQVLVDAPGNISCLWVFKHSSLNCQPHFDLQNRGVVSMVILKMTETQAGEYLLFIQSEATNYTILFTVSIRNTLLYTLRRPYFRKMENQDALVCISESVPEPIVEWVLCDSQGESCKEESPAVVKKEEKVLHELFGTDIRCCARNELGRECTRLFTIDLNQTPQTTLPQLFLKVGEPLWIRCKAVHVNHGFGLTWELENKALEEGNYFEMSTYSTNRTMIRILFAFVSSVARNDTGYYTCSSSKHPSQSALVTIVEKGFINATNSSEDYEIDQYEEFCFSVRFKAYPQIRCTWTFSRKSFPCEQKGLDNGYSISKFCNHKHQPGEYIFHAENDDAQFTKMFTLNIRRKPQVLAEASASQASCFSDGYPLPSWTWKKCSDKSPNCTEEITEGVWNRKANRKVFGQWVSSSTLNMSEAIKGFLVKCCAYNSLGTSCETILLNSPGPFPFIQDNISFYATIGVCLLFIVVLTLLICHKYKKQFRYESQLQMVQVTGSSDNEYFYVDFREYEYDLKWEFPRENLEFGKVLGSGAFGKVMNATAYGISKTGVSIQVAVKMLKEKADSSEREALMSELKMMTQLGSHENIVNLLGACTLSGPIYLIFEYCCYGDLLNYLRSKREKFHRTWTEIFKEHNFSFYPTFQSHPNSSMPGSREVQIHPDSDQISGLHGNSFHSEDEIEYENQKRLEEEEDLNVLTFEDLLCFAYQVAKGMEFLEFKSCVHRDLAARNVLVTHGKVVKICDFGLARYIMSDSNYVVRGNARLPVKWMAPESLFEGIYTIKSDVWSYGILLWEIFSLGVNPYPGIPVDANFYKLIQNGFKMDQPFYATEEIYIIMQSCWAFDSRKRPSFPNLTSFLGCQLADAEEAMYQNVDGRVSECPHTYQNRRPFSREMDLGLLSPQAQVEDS
As to conditions: at 1 µM.

Test [6] has as its target Vascular endothelial growth factor receptor 3 (Homo sapiens) (UniProt P35916). As to conditions: at 0.1 µM.
For test [7] the target is unchanged. As to conditions: at 1 µM.
Test [8] deals with Macrophage colony-stimulating factor 1 receptor (Homo sapiens) (UniProt P07333). As to conditions: at 0.1 µM.
Chain of Macrophage colony-stimulating factor 1 receptor (Homo sapiens) (P07333 whole entry): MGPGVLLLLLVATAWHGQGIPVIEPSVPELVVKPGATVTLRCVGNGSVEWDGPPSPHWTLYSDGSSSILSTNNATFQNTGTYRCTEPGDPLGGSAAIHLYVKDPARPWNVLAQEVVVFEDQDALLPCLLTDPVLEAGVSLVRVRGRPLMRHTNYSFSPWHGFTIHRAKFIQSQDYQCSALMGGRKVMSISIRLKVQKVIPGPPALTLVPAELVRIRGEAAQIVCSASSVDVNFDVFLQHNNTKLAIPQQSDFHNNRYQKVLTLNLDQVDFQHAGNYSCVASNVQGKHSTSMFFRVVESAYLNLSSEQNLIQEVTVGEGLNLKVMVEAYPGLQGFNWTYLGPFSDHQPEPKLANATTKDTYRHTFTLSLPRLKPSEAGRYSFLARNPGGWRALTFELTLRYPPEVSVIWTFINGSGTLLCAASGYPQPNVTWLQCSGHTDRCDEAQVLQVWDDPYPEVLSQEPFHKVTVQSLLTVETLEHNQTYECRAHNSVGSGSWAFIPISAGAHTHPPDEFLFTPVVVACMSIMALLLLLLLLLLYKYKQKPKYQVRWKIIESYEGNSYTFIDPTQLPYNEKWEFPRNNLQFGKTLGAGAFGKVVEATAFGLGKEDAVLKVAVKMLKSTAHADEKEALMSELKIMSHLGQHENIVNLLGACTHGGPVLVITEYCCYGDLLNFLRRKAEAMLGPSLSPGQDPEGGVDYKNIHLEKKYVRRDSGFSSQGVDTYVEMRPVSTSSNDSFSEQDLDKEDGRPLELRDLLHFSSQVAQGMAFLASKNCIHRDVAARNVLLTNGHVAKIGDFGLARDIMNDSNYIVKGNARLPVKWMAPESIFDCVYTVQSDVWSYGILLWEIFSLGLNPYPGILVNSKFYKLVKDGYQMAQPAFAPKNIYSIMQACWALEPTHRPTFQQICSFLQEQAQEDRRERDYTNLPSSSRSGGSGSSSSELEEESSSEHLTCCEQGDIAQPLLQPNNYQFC
For test [9] the target is unchanged. As to conditions: at 1 µM.
For test [10], the target named is Tyrosine-protein kinase Fyn (Homo sapiens) (UniProt P06241). As to conditions: at 0.1 µM.
Chain of Tyrosine-protein kinase Fyn (Homo sapiens) (P06241 2-537 limits assumed): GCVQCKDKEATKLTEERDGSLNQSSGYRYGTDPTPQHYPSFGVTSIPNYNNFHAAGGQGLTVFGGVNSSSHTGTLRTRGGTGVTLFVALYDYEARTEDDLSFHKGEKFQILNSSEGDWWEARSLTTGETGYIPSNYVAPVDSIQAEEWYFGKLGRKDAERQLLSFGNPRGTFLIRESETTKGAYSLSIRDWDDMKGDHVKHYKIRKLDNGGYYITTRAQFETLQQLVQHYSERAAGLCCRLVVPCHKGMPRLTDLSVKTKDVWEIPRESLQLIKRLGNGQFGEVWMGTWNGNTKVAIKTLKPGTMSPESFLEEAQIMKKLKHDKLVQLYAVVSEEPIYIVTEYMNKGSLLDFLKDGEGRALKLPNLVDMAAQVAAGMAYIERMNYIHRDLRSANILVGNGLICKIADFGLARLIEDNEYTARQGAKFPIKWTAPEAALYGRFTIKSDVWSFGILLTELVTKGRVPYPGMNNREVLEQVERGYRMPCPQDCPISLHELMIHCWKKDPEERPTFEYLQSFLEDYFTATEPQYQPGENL

Chain of Vascular endothelial growth factor receptor 3 (Homo sapiens) (P35916 whole entry): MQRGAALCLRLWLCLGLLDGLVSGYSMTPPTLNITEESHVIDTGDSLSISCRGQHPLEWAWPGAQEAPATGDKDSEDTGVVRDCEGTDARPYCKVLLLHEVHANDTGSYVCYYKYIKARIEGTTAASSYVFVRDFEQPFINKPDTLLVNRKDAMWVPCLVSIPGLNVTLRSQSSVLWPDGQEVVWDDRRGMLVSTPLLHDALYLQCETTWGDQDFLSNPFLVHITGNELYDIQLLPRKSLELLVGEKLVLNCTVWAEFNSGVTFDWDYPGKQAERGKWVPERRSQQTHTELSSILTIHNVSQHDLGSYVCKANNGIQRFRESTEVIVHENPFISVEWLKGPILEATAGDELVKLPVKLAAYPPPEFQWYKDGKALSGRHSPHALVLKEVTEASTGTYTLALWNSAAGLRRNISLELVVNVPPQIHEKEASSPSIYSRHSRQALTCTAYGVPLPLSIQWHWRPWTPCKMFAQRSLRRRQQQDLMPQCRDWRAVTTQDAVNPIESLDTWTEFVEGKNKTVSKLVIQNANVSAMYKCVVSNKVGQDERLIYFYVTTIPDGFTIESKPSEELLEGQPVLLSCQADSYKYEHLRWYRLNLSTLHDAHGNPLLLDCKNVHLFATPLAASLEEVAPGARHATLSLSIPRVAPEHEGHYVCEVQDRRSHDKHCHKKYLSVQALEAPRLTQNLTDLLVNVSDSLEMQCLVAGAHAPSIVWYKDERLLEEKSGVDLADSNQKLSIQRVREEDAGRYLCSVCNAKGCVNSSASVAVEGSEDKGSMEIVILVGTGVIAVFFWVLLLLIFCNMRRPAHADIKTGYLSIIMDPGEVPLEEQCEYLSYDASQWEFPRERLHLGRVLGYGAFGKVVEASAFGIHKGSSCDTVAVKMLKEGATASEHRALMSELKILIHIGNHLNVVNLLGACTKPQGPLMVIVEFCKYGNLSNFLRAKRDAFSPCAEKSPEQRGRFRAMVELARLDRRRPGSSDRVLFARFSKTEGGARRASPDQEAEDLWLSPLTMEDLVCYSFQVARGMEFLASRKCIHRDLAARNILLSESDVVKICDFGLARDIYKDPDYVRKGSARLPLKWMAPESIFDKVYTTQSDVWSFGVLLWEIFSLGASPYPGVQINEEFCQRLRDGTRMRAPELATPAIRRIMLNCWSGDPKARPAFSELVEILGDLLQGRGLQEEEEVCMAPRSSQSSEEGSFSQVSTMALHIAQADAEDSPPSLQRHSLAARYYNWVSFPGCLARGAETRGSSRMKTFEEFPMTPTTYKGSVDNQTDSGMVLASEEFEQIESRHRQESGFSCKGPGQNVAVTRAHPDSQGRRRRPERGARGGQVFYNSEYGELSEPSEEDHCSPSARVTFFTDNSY

As usually defined, the inhibition is the change of the read-out against control, counted positive when it falls. As to `Cn1cc(C=C2C(=O)Nc3cccnc32)c2ccccc21`, the inhibition in [1] was 4.67%; in test [2], 2.71%; in test [3] it was 1.58%; in test [4], 9.66%; in [5] it was 77.5%; in [6], 4.88%. In addition, the inhibition in test [7] came out at 30.3%; in test [8], 6.48%; in test [9], 30.9%; in test [10], 4.64%.
Turning to `Nc1ncnc2occ(-c3ccc(NC(=O)Nc4cc(C(F)(F)F)cc(C(F)(F)F)c4)cc3)c12`, the inhibition in test [1] is -1.98%; in test [2], 2.75%; in test [3], 1.86%; in test [4] it was 1.59%; in test [5], 33.2%; in test [6], 9.31%. Moreover, the inhibition was determined as 56.5% in [7], 51.2% in [8], 95.3% in test [9] and 0.55% in [10].
For the molecule `O=C1NC(=O)C(c2ccccc2Cl)=C1Nc1cccc(O)c1`, the inhibition in test [1] was -5.12%; in [2], 3.44%; in test [3] it was 3.38%; in test [4], 2.7%; in test [5] it was 3.87%; in test [6] it was 3.25%. For the same molecule, the inhibition in [7] was 3.79%; in test [8] it was -1.08%; in [9], 2.71%; in test [10], 1.1%.
Take `CCn1c(-c2nonc2N)nc2c(N3CCCC3)nccc21`: the inhibition was 1.67% in [1]; 1.87% in [2]; -0.08% in test [3]; 9.05% in [4]; -4.08% in [5]; 2.79% in [6]. For the same molecule, the inhibition is 3.38% in test [7], -0.51% in [8], 0.02% in [9] and -0.01% in test [10].
Consider `CS(=O)(=O)CCNCc1ccc(-c2ccc3ncnc(Nc4ccc(OCc5cccc(F)c5)c(C(F)(F)F)c4)c3c2)o1`, for which the inhibition was 10.1% in test [1]; 3.95% in test [2]; 3.53% in [3]; 12.1% in test [4]; 4.32% in test [5]; -0.03% in test [6]. Further, the inhibition is -1.42% in test [7], 0.94% in [8], -0.75% in test [9] and 1.1% in test [10].
`Cc1cccc(-c2n[nH]cc2-c2ccc3ncccc3n2)n1`: the inhibition in test [1] was 4.16%; in [2], 0.53%; in test [3], 3.07%; in [4] it was 2.51%; in [5] it was -2.35%; in test [6], 4.9%. The inhibition in [7] was 39.4%; in test [8] it was 2.38%; in [9], 2.47%; in [10] it was 0.64%.
With `CCn1c(-c2nonc2N)nc2ccncc21`, the inhibition in test [1] was 5.33%; in test [2] it was 1.68%; in test [3] it was 2.44%; in test [4], 3.2%; in test [5], 0.13%; in test [6] it was 2.12%. Moreover, the inhibition came to 2.74% in test [7], 0.3% in test [8], 0% in test [9] and 2.62% in [10].
Turning to `COc1cc2ncn(-c3cc(OCc4ccccc4Cl)c(C(N)=O)s3)c2cc1OC`, the inhibition in [1] came out at 55.5%; in test [2], 93.8%; in test [3], 96.3%; in [4], 2.78%; in test [5], 9.43%; in test [6], 11.9%. For the same molecule, the inhibition was 54.8% in test [7], 1.91% in [8], 23.7% in test [9] and 2.79% in [10].
